Experimental data: the supplement of paper PMC9694430

What was measured:
Assay in all cases: thermal shift delta Tm vs DMSO control; higher = stronger stabilization (binding)
Settings in all cases: 12.5 µM; protein concentration 2 µM
LOC_OS02G45750-cb003 = tested on: LOC_OS02G45750-cb003
Outline: (§1)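 Rice kinase domain constructs, made in E. coli and purified, were placed in 96-well plates at 2 μM in 19.5 μl of 100 mM potassium phosphate pH 7.5, 150 mM NaCl, 10% glycerol and 5 × SYPRO Orange, with compound in DMSO. A temperature ramp from 25°C to 95°C at 0.05°C/s was used for differential scanning fluorimetry. The melting temperature shift is a triplicate mean compared with DMSO-only protein, derived from Boltzmann fits.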

LOC_OS02G54510-cb004 = tested on: LOC_OS02G54510-cb004
Outline: as §1

LOC_OS03G04050-cb001 = tested on: LOC_OS03G04050-cb001
Outline: as §1

LOC_OS03G12390-cb001 = tested on: LOC_OS03G12390-cb001
Outline: as §1

LOC_OS03G27990-cb004 = tested on: LOC_OS03G27990-cb004
Outline: as §1

LOC_OS03G50450-cb001 = tested on: LOC_OS03G50450-cb001
Outline: as §1

LOC_OS03G50810-cb003 = tested on: LOC_OS03G50810-cb003
Outline: as §1

LOC_OS04G35114-cb001 = tested on: LOC_OS04G35114-cb001
Outline: as §1

LOC_OS04G38480-cb003 = tested on: T1, LOC_OS04G38480-cb003
T1 sequence (whole entry): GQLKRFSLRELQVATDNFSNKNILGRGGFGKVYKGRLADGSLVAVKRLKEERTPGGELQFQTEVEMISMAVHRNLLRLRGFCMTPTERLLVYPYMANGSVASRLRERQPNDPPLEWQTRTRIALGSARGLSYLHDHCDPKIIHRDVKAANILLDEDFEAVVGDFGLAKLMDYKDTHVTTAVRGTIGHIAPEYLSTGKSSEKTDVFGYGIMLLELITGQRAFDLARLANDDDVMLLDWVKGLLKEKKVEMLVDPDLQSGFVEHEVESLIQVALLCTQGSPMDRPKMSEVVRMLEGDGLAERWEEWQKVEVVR
Outline: as §1

LOC_OS04G41100-cb001 = tested on: T2, LOC_OS04G41100-cb001
T2 sequence (whole entry): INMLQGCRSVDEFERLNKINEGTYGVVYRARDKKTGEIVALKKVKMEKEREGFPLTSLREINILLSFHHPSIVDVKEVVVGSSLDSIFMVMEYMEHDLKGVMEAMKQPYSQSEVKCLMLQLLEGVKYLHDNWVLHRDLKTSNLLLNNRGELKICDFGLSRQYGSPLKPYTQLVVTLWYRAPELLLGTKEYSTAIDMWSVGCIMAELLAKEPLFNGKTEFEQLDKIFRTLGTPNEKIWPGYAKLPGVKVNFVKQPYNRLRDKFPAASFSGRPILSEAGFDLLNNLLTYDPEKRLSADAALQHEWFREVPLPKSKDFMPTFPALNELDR
Outline: as §1

LOC_OS04G57630-cb004 = tested on: LOC_OS04G57630-cb004
Outline: as §1

LOC_OS05G07850-cb002 = tested on: LOC_OS05G07850-cb002
Outline: as §1

LOC_OS05G16824-cb004 = tested on: LOC_OS05G16824-cb004
Outline: as §1

LOC_OS05G28520-cb001 = tested on: LOC_OS05G28520-cb001
Outline: as §1

LOC_OS05G30820-cb001 = tested on: LOC_OS05G30820-cb001
Outline: as §1

LOC_OS05G43570-cb004 = tested on: LOC_OS05G43570-cb004
Outline: as §1

LOC_OS06G16330-cb003 = tested on: LOC_OS06G16330-cb003
Chain of LOC_OS06G16330-cb003 (as listed by the source): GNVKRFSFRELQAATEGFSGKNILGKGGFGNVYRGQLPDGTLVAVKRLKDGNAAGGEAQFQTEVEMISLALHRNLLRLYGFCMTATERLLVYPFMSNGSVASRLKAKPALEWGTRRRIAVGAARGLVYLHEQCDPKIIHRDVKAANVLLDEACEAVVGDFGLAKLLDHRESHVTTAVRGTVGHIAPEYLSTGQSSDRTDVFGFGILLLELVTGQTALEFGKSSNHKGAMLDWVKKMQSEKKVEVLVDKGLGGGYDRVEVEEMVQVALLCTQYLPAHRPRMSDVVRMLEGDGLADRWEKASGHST
Outline: as §1

LOC_OS06G22820-cb001 = tested on: T3, LOC_OS06G22820-cb001
T3 sequence (whole entry): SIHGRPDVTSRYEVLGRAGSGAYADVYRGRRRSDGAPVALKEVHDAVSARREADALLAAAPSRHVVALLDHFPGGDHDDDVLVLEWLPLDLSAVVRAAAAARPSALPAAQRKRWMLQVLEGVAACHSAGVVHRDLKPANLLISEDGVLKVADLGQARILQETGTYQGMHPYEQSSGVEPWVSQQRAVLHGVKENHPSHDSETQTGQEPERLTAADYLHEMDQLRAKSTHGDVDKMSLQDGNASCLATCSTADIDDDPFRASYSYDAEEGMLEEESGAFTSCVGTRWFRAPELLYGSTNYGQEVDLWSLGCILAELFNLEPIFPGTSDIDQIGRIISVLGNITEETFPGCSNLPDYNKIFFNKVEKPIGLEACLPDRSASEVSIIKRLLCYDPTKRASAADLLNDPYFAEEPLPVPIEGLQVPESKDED
Outline: as §1

LOC_OS07G06570-cb004 = tested on: LOC_OS07G06570-cb004
Outline: as §1

LOC_OS07G07230-cb001 = tested on: LOC_OS07G07230-cb001
Outline: as §1
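Further: purified Escherichia coli-expressed rice kinase domain construct.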

Structure (SMILES) | thermal shift delta Tm (LOC_OS02G45750-cb003) [°C] | thermal shift delta Tm (LOC_OS02G54510-cb004) [°C] | thermal shift delta Tm (LOC_OS03G04050-cb001) [°C] | thermal shift delta Tm (LOC_OS03G12390-cb001) [°C] | thermal shift delta Tm (LOC_OS03G27990-cb004) [°C] | thermal shift delta Tm (LOC_OS03G50450-cb001) [°C] | thermal shift delta Tm (LOC_OS03G50810-cb003) [°C] | thermal shift delta Tm (LOC_OS04G35114-cb001) [°C] | thermal shift delta Tm (LOC_OS04G38480-cb003) [°C] | thermal shift delta Tm (LOC_OS04G41100-cb001) [°C] | thermal shift delta Tm (LOC_OS04G57630-cb004) [°C] | thermal shift delta Tm (LOC_OS05G07850-cb002) [°C] | thermal shift delta Tm (LOC_OS05G16824-cb004) [°C] | thermal shift delta Tm (LOC_OS05G28520-cb001) [°C] | thermal shift delta Tm (LOC_OS05G30820-cb001) [°C] | thermal shift delta Tm (LOC_OS05G43570-cb004) [°C] | thermal shift delta Tm (LOC_OS06G16330-cb003) [°C] | thermal shift delta Tm (LOC_OS06G22820-cb001) [°C] | thermal shift delta Tm (LOC_OS07G06570-cb004) [°C] | thermal shift delta Tm (LOC_OS07G07230-cb001) [°C]
CC(C)c1ccc2oc3nc(N)c(C(=O)O)cc3c(=O)c2c1 [Amlexanox] | 4.41 | 0.56 | 0.67 | 0.45 | 1.73 | 1.46 | 0.21 | 2.71 | 1.28 | 0.49 | 0.42 | 2.22 | 2.16 | 0.29 | 2.58 | 0.12 | 2.5 | 0.56 | 0.44 | 0.63
O=C(/C=C/c1ccc(O)c(O)c1)c1ccc(O)cc1O [Butein] | 2.94 | 0.39 | 1.9 | 3.8 | 1.75 | 2.26 | 2.72 | 3.66 | 3.43 | 2.09 | 2.45 | 8.49 | 4.48 | 1.45 | 0.81 | 1.93 | 4.87 | 2.16 | 1.46 | 0.82
Cc1ccc(NC(=O)c2ccc(CN3CCN(C)CC3)cc2)cc1Nc1nccc(-c2cccnc2)n1 [Imatinib (STI571)] | 1.17 | 0.22 | 0.47 | -0.05 | 0.26 | 0.4 | 0.42 | 0.92 | 0.88 | 0.5 | 0.39 | 2.43 | -0.13 | 0.71 | 0.5 | 0.23 | 0.3 | 0.22 | 1.37 | 0.97
C=CC(=O)N1CCC(Oc2cc3c(Nc4ccc(Cl)c(Cl)c4F)ncnc3cc2OC)CC1 [Poziotinib (HM781-36B)] | 2.04 | 1.05 | 0 | 3.61 | 0.49 | 1.57 | 0.16 | 4.23 | 1.12 | 0.18 | 0.32 | 4.97 | -0.85 | 0.58 | 0.44 | 0.15 | 8.31 | 0.44 | 0.72 | 0.28
C=CC(=O)Nc1cccc(Oc2nc(Nc3ccc(N4CCN(C)CC4)cc3)ncc2Cl)c1 | 3.96 | 0.5 | 0.53 | 3.42 | 2.49 | 1.35 | 4.77 | 3.8 | 1.67 | 1.1 | 1.97 | 11.6 | 8.96 | 4.43 | 1.14 | 0.72 | 5.65 | 0.76 | 0.79 | 1.03
Clc1ccc(Nc2nnc(Cc3ccncc3)c3ccccc23)cc1 [Vatalanib (PTK787) 2HCl] | 0.06 | 0.03 | 0.21 | -0.24 | 0.02 | -0.09 | -0.01 | 0.3 | -0.05 | 0.49 | -0.2 | -0.28 | -1.81 | -0.19 | 0.45 | 0.05 | 0.09 | 0.55 | 0.43 | 0.41
COc1cc2ncnc(Sc3nnc(C)s3)c2cc1OC | 2.63 | 0.34 | 0.71 | -0.23 | 0.56 | 0.5 | 0.54 | 2.86 | 0.54 | 0.9 | 0.11 | 4.44 | -0.85 | 0.25 | 0.64 | 0.17 | 2.49 | 0.32 | 1.21 | 1.4
CNC(=O)c1nn(C)c2c1C(C)(C)Cc1cnc(Nc3ccc(N4CCN(C)CC4)cc3)nc1-2 | 7.62 | 0.71 | 0.62 | -0.14 | 1.08 | 0.91 | 4.16 | 7.06 | 1.96 | 0.65 | 3.76 | 6.76 | 7.67 | 4.23 | 0.45 | 0.22 | 4.37 | 0.43 | 0.26 | 0.04
Cc1cc2c(F)c(Oc3ncnn4cc(OC[C@@H](C)OC(=O)[C@H](C)N)c(C)c34)ccc2[nH]1 | 1.3 | -0.11 | 0.25 | -0.23 | 1.72 | -0.29 | 0.18 | 5.17 | 0.59 | 0.68 | 0.17 | 2.83 | 1.32 | 0.65 | 0.41 | 0.24 | 0.16 | 0.5 | 0.52 | 0.42
Cc1cc(Nc2ncnc3ccc(NC4=NC(C)(C)CO4)cc23)ccc1Oc1ccn2ncnc2c1 [Irbinitinib (ARRY-380, ONT-380)] | 0 | 0.14 | 0.65 | -3.39 | -0.73 | -0.45 | -0.83 | -1.83 | 0.82 | 0.49 | 0.3 | 0.8 | -0.96 | 0.07 | 0.07 | 0.33 | -0.51 | 0.49 | 1.27 | 0.02
O=C1NC(=O)/C(=C/c2ccc3c(c2)OC(F)(F)O3)S1 | 1.3 | 0.48 | 0.81 | 0.94 | 0.43 | 0.55 | 0.65 | 0.97 | 1.58 | 0.5 | 0.83 | 0.16 | -1.22 | 0.96 | 0.8 | 0.74 | 0.37 | 0.72 | 0.31 | 0.11
COc1nccc(-c2c(-c3ccc(F)cc3)ncn2C2CCC(O)CC2)n1 (stereo not given) | 0.57 | -0.06 | 0.08 | 0.08 | 0.19 | 0.52 | 0.48 | 0.56 | 1.13 | 0.51 | 0.18 | -0.01 | 1.52 | 0.58 | 0.26 | 0.65 | 0.57 | 0.43 | 0.69 | -0.08
C#Cc1cccc(Nc2ncnc3cc(OC)c(OCCCCCCC(=O)NO)cc23)c1 | 2.9 | 1.18 | -0.05 | 2.33 | 0.11 | 0.09 | 1.73 | 5.97 | 1.01 | 0.37 | 0.04 | 7.33 | -6.18 | 0.35 | 0.58 | 0.66 | 1.72 | 0.49 | 0.91 | -0.06
